A selection: hits, their analogues and other compounds. The true share with any hit is near 2.8%.
PI5P4Ka inh: qHTS for Inhibitors of phosphatidylinositol 5-phosphate 4-kinase (PI5P4K); PI5P4Kalpha enzyme, ADP-Glo luminescence, 60 min; hits give low values; hit rate 1.2% among 330,000; max response, %; Phosphatidylinositol 5-phosphate 4-kinase type-2 alpha (Homo sapiens), P48426; active means max response of -50% or lower; inconclusive means between -30% and -50%; inactive means -30% or higher; further: value at the top dose of about 77 µM; on the % scale 0 is the no-effect control and ±100 the full control effect
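Human PI5P4Kalpha with substrate in 0.038 M HEPES pH 7.4, 0.28 mM EGTA, 0.1% CHAPS, 5% DMSO; reaction started with 5 microM ATP (final), 60 min at room temperature. ADP formed read by ADP-Glo luminescence.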
POLK inh: qHTS for Inhibitors of Polymerase Kappa; DNA polymerase kappa (Homo sapiens), Q9UBT6; purified Pol kappa, fluorescent DNA synthesis assay, 10 min; Potency, µM (top dose mostly 107 µM), for the others: at the top dose activity, negative = inhibition, usual class: inhibitors; hit rate 0.53% among 400,000; AID 588579, 2011; further: potency means the concentration at half of the fitted maximal effect; on the % scale 0 is the no-effect control and ±100 the full control effect
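Pol kappa 10 nM + cpd, 15 min RT; start w/ substrate 50 nM final; fluorescence kinetic read, 0 and 10 min. Neg ctrl: buffer, no enzyme.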
WRN helicase inh-1: qHTS for Inhibitors of WRN Helicase; Bifunctional 3'-5' exonuclease/ATP-dependent helicase WRN (Homo sapiens), Q14191; WRN helicase unwinding, fluorescent forked duplex, kinetic; Potency, µM (highest dose often 114 µM), for inactives: at the top dose activity change, negative = inhibition, actives largely listed as inhibitors; hit rate 0.46% among 360,000; AID 651768, 2012; further: potency means the concentration at half of the fitted maximal effect; on the % scale 0 is the no-effect control and ±100 the full control effect; nearly all actives have a fitted effect of over 55% in size
Target sequence (Q14191 whole entry, looked up): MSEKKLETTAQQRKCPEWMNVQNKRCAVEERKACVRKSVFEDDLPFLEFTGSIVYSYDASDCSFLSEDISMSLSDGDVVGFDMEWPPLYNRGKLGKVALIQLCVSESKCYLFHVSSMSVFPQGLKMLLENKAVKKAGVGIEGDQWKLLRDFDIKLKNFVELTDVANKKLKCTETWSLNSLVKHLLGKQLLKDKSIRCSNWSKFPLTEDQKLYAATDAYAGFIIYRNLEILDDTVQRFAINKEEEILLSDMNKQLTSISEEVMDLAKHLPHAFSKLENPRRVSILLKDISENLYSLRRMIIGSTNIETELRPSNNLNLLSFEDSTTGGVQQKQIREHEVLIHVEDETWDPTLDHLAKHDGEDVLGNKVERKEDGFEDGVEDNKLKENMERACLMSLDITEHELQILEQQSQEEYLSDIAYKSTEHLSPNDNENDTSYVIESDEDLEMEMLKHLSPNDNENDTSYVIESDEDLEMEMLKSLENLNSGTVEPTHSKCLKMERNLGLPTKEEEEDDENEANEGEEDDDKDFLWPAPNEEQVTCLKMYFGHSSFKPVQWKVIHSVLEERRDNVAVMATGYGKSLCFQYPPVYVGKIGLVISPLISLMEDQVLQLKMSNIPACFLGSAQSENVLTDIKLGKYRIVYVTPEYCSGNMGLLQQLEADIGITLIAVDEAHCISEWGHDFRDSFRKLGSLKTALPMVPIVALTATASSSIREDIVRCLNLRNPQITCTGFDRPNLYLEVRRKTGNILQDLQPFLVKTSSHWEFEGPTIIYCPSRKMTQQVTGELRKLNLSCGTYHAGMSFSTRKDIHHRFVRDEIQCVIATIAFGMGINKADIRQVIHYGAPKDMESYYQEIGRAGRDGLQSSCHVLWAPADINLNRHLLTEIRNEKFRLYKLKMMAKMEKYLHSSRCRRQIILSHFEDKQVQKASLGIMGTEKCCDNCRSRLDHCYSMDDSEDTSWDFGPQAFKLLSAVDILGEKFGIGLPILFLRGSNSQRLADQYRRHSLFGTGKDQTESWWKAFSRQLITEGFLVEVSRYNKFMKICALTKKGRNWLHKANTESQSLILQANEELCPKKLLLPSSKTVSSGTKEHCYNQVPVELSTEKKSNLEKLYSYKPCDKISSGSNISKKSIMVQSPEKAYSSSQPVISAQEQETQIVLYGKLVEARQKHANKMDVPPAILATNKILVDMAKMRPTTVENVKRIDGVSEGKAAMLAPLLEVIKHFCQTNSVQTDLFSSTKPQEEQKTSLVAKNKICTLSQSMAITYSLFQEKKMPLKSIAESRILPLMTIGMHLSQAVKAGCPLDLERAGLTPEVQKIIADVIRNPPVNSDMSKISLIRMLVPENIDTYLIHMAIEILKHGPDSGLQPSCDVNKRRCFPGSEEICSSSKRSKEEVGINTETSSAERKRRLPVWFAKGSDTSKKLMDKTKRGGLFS
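Enzyme (20 nM final) and test compound sit together 15 min at room temperature before substrate addition. Substrate is a single-forked duplex oligonucleotide (100 nM) labelled with fluorophore and quencher, with 2 mM ATP; helicase unwinding raises red fluorescence, read kinetically.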
POLH inh: qHTS for Inhibitors of Polymerase Eta. Potency, µM (doses to about 114 µM), for inactives: at the highest dose activity change, negative = inhibition, most hits filed as inhibitors. AID 588591, 2011. hit rate 1.2% among 390,000. recombinant Pol eta, fluorescent DNA replication assay. DNA polymerase eta (Homo sapiens), Q9Y253; further: potency means the concentration at half of the fitted maximal effect; on the % scale 0 is the no-effect control and ±100 the full control effect
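Pol eta at 10 nM preincubated with compounds 15 min at room temperature; reaction started with fluorescent substrate (50 nM final) and read kinetically at 0 and 10 min.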
POLI inh: qHTS for Inhibitors of Polymerase Iota | DNA polymerase iota (Homo sapiens), Q9UNA4 | Pol iota fluorescent replication assay, 10 min | Potency, µM (doses to about 115 µM), without a hit: at the top dose activity, negative = inhibition, usual class: inhibitors | hit rate 1% among 390,000; further: potency means the concentration at half of the fitted maximal effect
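Pol iota at 10 nM preincubated 15 min with compounds at room temperature; reaction started with fluorescent substrate, 50 nM final. Fluorescence read kinetically at 0 and 10 min; buffer-only wells as negative control.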
POLB inh: qHTS Assay for Inhibitors of DNA Polymerase Beta; P06746; Pol beta primer extension/strand displacement, fluorescence kinetic; Potency, µM (highest dose often 114 µM), for the others: top-dose activity change, negative = inhibition, hits mostly inhibitors; hit rate 1.3% among 340,000; AID 485314, 2010; further: potency means the concentration at half of the fitted maximal effect; on the % scale 0 is the no-effect control and ±100 the full control effect
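Reaction started by 50 nM substrate onto compound-treated Pol beta (10 nM, 15 min preincubation, room temperature); plates read at 0 min and 10 min. Normalized concentration-effect data fitted by four-parameter Hill equation.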
WRN helicase inh-2: qHTS for Inhibitors of WRN Helicase: Confirmatory Assay for Cherry-picked Compounds; shares compounds with WRN helicase inh-1; WRN helicase DNA unwinding, fluorescence kinetic; Potency, µM (doses to about 57.1 µM), for inactives: at the highest dose activity, negative = inhibition, most hits filed as inhibitors; hit rate 63% among 610; AID 720497, 2013; further: potency means the concentration at half of the fitted maximal effect; nearly all actives have a fitted effect of over 65% in size
TO displacement: qHTS for Inhibitors of WRN Helicase: Thiazole Orange DNA Binding Counterscreen | shares compounds with WRN helicase inh-1 | thiazole orange DNA binding displacement, fluorescence | Potency, µM (titrated, usually from 57.1 µM), without a hit: at the highest dose activity change, negative = inhibition, actives largely listed as inhibitors | hit rate 10% among 610 | AID 720499, 2013;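 further: drop in dye fluorescence marks compound binding to DNA; potency means the concentration at half of the fitted maximal effect; on the % scale 0 is the no-effect control and ±100 the full control effect; nearly all actives have a fitted effect of over 60% in size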
BLM helicase inh: qHTS for Inhibitors of WRN Helicase: BLM Helicase Counterscreen for WRN Inhibitors; Potency, µM (series often up to 57.1 µM), inactives show top-dose activity change, negative = inhibition, most hits filed as inhibitors; hit rate 60% among 610; AID 720503, 2013; Recombinant BLM helicase DNA unwinding, red fluorescence; shares compounds with WRN helicase inh-1; further: potency means the concentration at half of the fitted maximal effect; nearly all actives have a fitted effect of over 60% in size
ADP-Glo interf: qHTS for Inhibitors of PI5P4K: ADP-Glo counter assay. Potency, µM (doses to about 76.9 µM), for the others: top-dose activity change, negative = inhibition, usual class: inhibitors. ADP-Glo detection counter-screen, luciferase luminescence, no enzyme. 1,100 tested, under 10 active. shares compounds with PI5P4Ka inh
An asterisk follows results filed as active; ? = inconclusive; / = not tested or not shown; [ ] = dose if it differs, or a comment. Unless noted, the call rests on the fitted dose curve; in most records, active means well fitted curve in the direction sought with a large enough effect; inconclusive means small, poorly fitted or top-dose-only effect, or another doubt; inactive means no such curve, though single readings can be large; an effect the other way counts as inactive or inconclusive.

SMILES	PI5P4Ka inh	POLK inh	WRN helicase inh-1	POLH inh	POLI inh	POLB inh	others
CCCCCn1c(=O)c(C(=O)Nc2ccccc2S(N)(=O)=O)c(O)c2ccccc21	-53*	-16%	-15%	-9%	29%	-18%	ADP-Glo interf=0%
CCN(CC)C(=O)N[C@H]1C[C@@H]2c3cccc4[nH]cc(c34)C[C@H]2N(C)C1	-75*	?	-6%	-2%	?	1%
CCOc1cc(C=C2C(=O)NC(=O)NC2=O)ccc1OCC(=O)N1CCOCC1	?	-3%	?	-10%	12%	17%	WRN helicase inh-2=-4%;TO displacement=-3%;BLM helicase inh=-11%
CC(C)NCC(O)c1ccc(C2CCCC2)cc1 (stereo not given)	-9	-16%	0%	-7%	6%	80%	ADP-Glo interf=-8%
CCCNC(=O)N1[C@H]2CC[C@@H]1C(C(=O)OC)=C(c1ccc(OC)c(OC)c1)C2	-85*	11%	0%	-11%	-3%	/	ADP-Glo interf=-5%
COc1ccc(N2C(=O)NC(=O)/C(=C/c3cccc(OC(=O)c4cccs4)c3)C2=O)cc1Cl	?	0%	?	-12%	-17%	-10%
Cc1cccc(O)c1	/	62%[60.1 µM]	/	/	/	/
Cc1ccc(OCCOc2cccc(C=C3C(=O)NC(=O)NC3=O)c2)c(C)c1	-62*	-19%	35µM*	-22%	?	?	WRN helicase inh-2=?;TO displacement=-23%;BLM helicase inh=27µM*
CCC(C)N1C(=O)/C(=C\c2cnc(N(C)C)nc2)C(=O)NC1=S (stereo not given)	-57*	2%	50µM*	-7%	?	15%	WRN helicase inh-2=-6%;TO displacement=7%;BLM helicase inh=-18%
Oc1ccc(Cl)cc1Sc1cc(Cl)ccc1O	26	-22%	?	-3%	?	/
CCCN1CCCC2Cc3[nH]ncc3CC21 (stereo not given)	/	/	/	-3%[57.1 µM]	3%[58.9 µM]	11%[57.1 µM]
Cc1ccc(NC(=O)Nc2ccc3nc(N4CCN(C)CC4)cc(C)c3c2)cc1F	/	-14%	/	-13%	?	0%
COc1cccc(CN2CCC(n3nccc3NC(=O)CCOc3ccccc3)CC2)c1O	3	-12%	?	-9%	0%	/
COCCNC(=O)N1[C@H]2CC[C@@H]1C(C(=O)OC)=C(c1ccc(OC)c(OC)c1)C2	-1	3%	-4%	-19%	19%	/
